3 compounds from PubChem BioAssay (EPA / NIEHS) can be followed below.

Read-out in test [1]: Epidermal growth factor receptor (EGFR), EGFR (gene 1956)
Description: BSK_hDFCGF_EGFR: BioMAP Diversity Plus: hDFCGF Assay for Epidermal growth factor receptor (EGFR) Biomarker Activity (AID 2283057). Conditions: primary human foreskin fibroblasts; actives raise or lower the signal. The method, boiled down: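 EGFR levels by ELISA in human dermal fibroblast cultures, 24 h post-treatment, fitted bidirectionally versus DMSO. Parallel wells stained with sulforhodamine B to detect overt cytotoxicity.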

Read-out in test [2]: Interleukin-8 (IL8), CXCL8 (gene 3576)
Description: BSK_hDFCGF_IL8: BioMAP Diversity Plus: hDFCGF Assay for Interleukin-8 (IL8) Biomarker Activity (AID 2283058). The following applies: primary human foreskin fibroblasts; actives raise or lower the signal. The method, boiled down:
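Primary human foreskin fibroblasts (hDFCGF system) dosed with chemical; IL-8 measured by ELISA 24 hours later. Bidirectional curve fitting relative to DMSO baseline; cytotoxicity tracked in parallel cultures by SRB total protein staining.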

Test [3] in a line: BSK_hDFCGF_Proliferation: Cell Proliferation Assessment in the BioMAP Diversity Plus: hDFCGF Assay (AID 2283059).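 Also: curves fitted for both rise and fall of signal versus DMSO baseline.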 Conditions: primary human foreskin fibroblasts. A digest of the protocol: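 Sub-confluent human foreskin fibroblast cultures receive test chemical […]. Relative cell number is quantified by sulforhodamine B staining (0.1%, after 10% TCA fixation) at 560 nm, with bidirectional fitting referenced to DMSO.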

Read-out in test [4]: Macrophage colony-stimulating factor (MCSF), CSF1 (gene 1435)
Nature of the test: BSK_hDFCGF_MCSF: BioMAP Diversity Plus: hDFCGF Assay for Macrophage colony-stimulating factor (MCSF) Biomarker Activity (AID 2283060). The following applies: primary human foreskin fibroblasts; actives raise or lower the signal. The method, boiled down: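 Human foreskin fibroblast primary cultures; M-CSF measured by ELISA 24 hours after chemical dosing. Bidirectional fitting relative to DMSO, with overt cytotoxicity tracked by parallel SRB total-protein staining (0.1% SRB, 10% TCA fixation, 560 nm).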

Read-out in test [5]: TIMP metallopeptidase inhibitor 1 (TIMP1), TIMP1 (gene 7076)
Description: BSK_hDFCGF_TIMP1: BioMAP Diversity Plus: hDFCGF Assay for TIMP metallopeptidase inhibitor 1 (TIMP1) Biomarker Activity (AID 2283062). Conditions: primary human foreskin fibroblasts; actives raise or lower the signal. The method, boiled down:
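Human foreskin fibroblast primary cultures dosed for 24 h; secreted/surface TIMP-1 quantified by ELISA. Bidirectional curve fitting against DMSO baseline; cytotoxicity tracked in parallel cultures by SRB total-protein staining.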

Read-out in test [6]: Monokine induced gamma interferon (MIG), CXCL9 (gene 4283)
Description: BSK_hDFCGF_MIG: BioMAP Diversity Plus: hDFCGF Assay for Monokine induced gamma interferon (MIG) Biomarker Activity (AID 2283063). Conditions: primary human foreskin fibroblasts; actives raise or lower the signal. A digest of the protocol:
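MIG/CXCL9 measured by ELISA 24 h after dosing primary human skin fibroblasts. Activity fitted in both directions against DMSO controls. Cytotoxicity was checked in parallel cultures by SRB staining read at 560 nm.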

Read-out in test [7]: Matrix Metallopeptidase 1 (MMP1), MMP1 (gene 4312)
Description: BSK_hDFCGF_MMP1: BioMAP Diversity Plus: hDFCGF Assay for Matrix Metallopeptidase 1 (MMP1) Biomarker Activity (AID 2283064). Conditions: primary human foreskin fibroblasts; actives raise or lower the signal. The method, boiled down:
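ELISA read-out of MMP1 from human foreskin fibroblasts (primary skin cells), 24 h post-dose. Gain or loss of signal was fitted bidirectionally versus DMSO negative control; cytotoxicity was checked by SRB in parallel cultures.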

Read-out in test [8]: Vascular cell adhesion molecule 1 (VCAM1), VCAM1 (gene 7412)
Nature of the test: BSK_hDFCGF_VCAM1: BioMAP Diversity Plus: hDFCGF Assay for Vascular cell adhesion molecule 1 (VCAM1) Biomarker Activity (AID 2283065).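 As to AC50: VCAM-1 protein level quantified by ELISA after 24 h chemical exposure.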 Conditions: primary human foreskin fibroblasts; actives raise or lower the signal. A digest of the protocol:
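Human foreskin fibroblast primary cells dosed with chemical, VCAM-1 measured by ELISA at 24 h. Bidirectional curve fitting relative to DMSO as negative control/baseline.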

Read-out in test [9]: Plasminogen activator inhibitor-1 (PAI1), SERPINE1 (gene 5054)
Description: BSK_hDFCGF_PAI1: BioMAP Diversity Plus: hDFCGF Assay for Plasminogen activator inhibitor-1 (PAI1) Biomarker Activity (AID 2283066). Conditions: primary human foreskin fibroblasts; actives raise or lower the signal. The method, boiled down:
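PAI-1 levels in human dermal foreskin fibroblasts were quantified by ELISA 24 h after dosing, with gain or loss analysed against DMSO. Overt cytotoxicity was checked by sulforhodamine B total-protein staining in parallel cultures.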

Read-out in test [10]: Intercellular Adhesion Molecule 1 (ICAM1), ICAM1 (gene 3383)
Description: BSK_KF3CT_ICAM1: BioMAP Diversity Plus: KF3CT Assay for Intercellular Adhesion Molecule 1 (ICAM1) Biomarker Activity (AID 2283067). Conditions: primary human keratinocytes with fibroblasts; actives raise or lower the signal. A digest of the protocol:
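Human keratinocyte–foreskin fibroblast co-culture was treated for 24 h. Cell-surface ICAM-1 was quantified by ELISA, fitted bidirectionally relative to DMSO. Cytotoxicity was checked in parallel cultures by SRB total-protein staining.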

Read-out in test [11]: Interferon-gamma inducible Protein 10 (IP10), CXCL10 (gene 3627)
Nature of the test: BSK_KF3CT_IP10: BioMAP Diversity Plus: KF3CT Assay for Interferon-gamma inducible Protein 10 (IP10) Biomarker Activity (AID 2283068). Conditions: primary human keratinocytes with fibroblasts; actives raise or lower the signal. The method, boiled down:
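ELISA read-out of IP-10 after 24 h chemical dosing of human skin primary co-culture (keratinocytes, foreskin fibroblasts). Gain or loss of signal relative to DMSO, bidirectional curve fit.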

Test [12] is described as follows: BSK_KF3CT_SRB: Viability Assessment in the BioMAP Diversity Plus: KF3CT Assay (AID 2283069).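 Also: read 24 h after compound addition.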 Conditions: primary human keratinocytes with fibroblasts. The method, boiled down: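 SRB read-out at 560 nm (0.1% stain, TCA-fixed cells) gauges overt cytotoxicity in a human skin keratinocyte–fibroblast co-culture 24 h post-dosing. Signal change was fitted bidirectionally relative to DMSO control.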

Read-out in test [13]: Interleukin-1 alpha (IL1a), IL1A (gene 3552)
Nature of the test: BSK_KF3CT_IL1a: BioMAP Diversity Plus: KF3CT Assay for Interleukin-1 alpha (IL1a) Biomarker Activity (AID 2283070). The following applies: primary human keratinocytes with fibroblasts; actives raise or lower the signal. A digest of the protocol:
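Primary skin co-culture (keratinocytes, foreskin fibroblasts), 24 h exposure; ELISA for IL-1a; bidirectional curve fit vs DMSO.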

Read-out in test [14]: TIMP metallopeptidase inhibitor 2 (TIMP2), TIMP2 (gene 7077)
Description: BSK_KF3CT_TIMP2: BioMAP Diversity Plus: KF3CT Assay for TIMP metallopeptidase inhibitor 2 (TIMP2) Biomarker Activity (AID 2283071). The following applies: primary human keratinocytes with fibroblasts; actives raise or lower the signal. The method, boiled down: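 TIMP-2 measured by ELISA at 24 h in human keratinocyte/fibroblast primary co-cultures exposed to chemicals. Both increases and decreases were fitted against DMSO. Parallel cultures were stained with SRB for total protein as an overt-cytotoxicity check.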

Read-out in test [15]: Transforming growth factor beta 1 (TGFb1), TGFB1 (gene 7040)
Description: BSK_KF3CT_TGFb1: BioMAP Diversity Plus: KF3CT Assay for Transforming growth factor beta 1 (TGFb1) Biomarker Activity (AID 2283072). Conditions: primary human keratinocytes with fibroblasts; actives raise or lower the signal. A digest of the protocol: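 ELISA quantifies TGF-b1 at 24 h post-dose in a primary human skin co-culture of keratinocytes and fibroblasts, with gain or loss judged against DMSO. Parallel SRB total-protein staining flags overt cytotoxicity.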

Read-out in test [16]: C-C motif chemokine 2 (Homo sapiens) (UniProt P13500)
Description: BSK_KF3CT_MCP1: BioMAP Diversity Plus: KF3CT Assay for Monocyte Chemoattractant Protein 1 (MCP1/CCL2) Biomarker Activity (AID 2283073). Conditions: primary human keratinocytes with fibroblasts; actives raise or lower the signal. The method, boiled down:
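Human keratinocyte–foreskin fibroblast co-culture; MCP-1 measured by ELISA 24 h after dosing. Bidirectional fit vs DMSO; cytotoxicity tracked by SRB total protein in parallel cultures.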

Read-out in test [17]: Matrix Metallopeptidase 9 (MMP9), MMP9 (gene 4318)
Nature of the test: BSK_KF3CT_MMP9: BioMAP Diversity Plus: KF3CT Assay for Matrix Metallopeptidase 9 (MMP9) Biomarker Activity (AID 2283074).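 As to AC50: MMP9 protein level quantified by ELISA in the co-culture.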 The following applies: primary human keratinocytes with fibroblasts; actives raise or lower the signal. A digest of the protocol:
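ELISA read-out of MMP-9 at 24 h post-dosing in a co-culture of human skin keratinocytes and foreskin fibroblasts. Gain or loss of signal was fitted in both directions against DMSO.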

Read-out in test [18]: urokinase plasminogen activator (uPA), PLAU (gene 5328)
Description: BSK_KF3CT_uPA: BioMAP Diversity Plus: KF3CT Assay for urokinase plasminogen activator (uPA) Biomarker Activity (AID 2283075). Conditions: primary human keratinocytes with fibroblasts; actives raise or lower the signal. A digest of the protocol:
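Skin co-culture (keratinocytes + foreskin fibroblasts), human primary; 24 h post-dose; uPA by ELISA; gain/loss fit vs DMSO baseline.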

Read-out in another test: CD40, CD40 (gene 958)
Nature of the test: BSK_LPS_CD40: BioMAP Diversity Plus: LPS Assay for CD40 Biomarker Activity (AID 2283076). The following applies: primary human HUVEC with PBMC; actives raise or lower the signal. The method, boiled down: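 HUVEC plus PBMC co-culture stimulated with LPS; CD40 quantified by ELISA 24 h after compound dosing. Fitting was bidirectional relative to DMSO. SRB staining of parallel cultures flagged overt cytotoxicity.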

Test [19] in a line: BSK_hDFCGF_SRB: Viability Assessment in the BioMAP Diversity Plus: hDFCGF Assay (AID 2283061).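 Also: cells exposed to compound for 24 h before the read.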 Conditions: primary human foreskin fibroblasts. The method, boiled down: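 Human foreskin fibroblasts in 96-well plates were treated 24 h. Total protein was measured by 0.1% SRB staining after 10% TCA fixation, read at 560 nm. Data were fitted bidirectionally against DMSO.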

SMILES strings stand for the structures. Activity calls are given as the source filed them. The calls were made as follows: active = hit-call score of the fitted dose curve at least 0.9, where 1 is the maximum; inactive = score below 0.9.

As for `N[C@@H](Cc1c[nH]c2ccccc12)C(=O)O`, the result in test [1], in test [2], in test [3], in test [4], in test [5] and in test [6] was inactive. Also, the outcome in test [7], in test [8], in [9], in [10], in [11] and in test [12] was inactive. Besides, the outcome in [13], in test [14], in [15], in test [16], in [17] and in test [18] was inactive. Besides, the outcome with CD40, CD40 (gene 958) was inactive.

For `Oc1ccc(O)cc1`, the outcome in [1], in test [12], in test [13], in [14], in [15] and in test [16] was inactive. Moreover, the outcome in test [18] was “inactive”; in the test with CD40, CD40 (gene 958) it was “inactive”. For the same compound, the AC50 was 31.5 µM (active) in test [2]; 0.465 µM (active) in test [3]; 11.6 µM (active) in test [4]; 13.4 µM (active) in test [5]; 18.7 µM (active) in test [6]; 33 µM (active) in test [7]. Also, the concentration at half-maximal activity (AC50) in test [8] is 13.5 µM (active); in [9], 14.7 µM (active); in [10], 6.66 µM (active); in test [11], 20 µM (active); in test [17] it was 20 µM (active).

As to `CC(=O)CC(c1ccccc1)c1c(O)c2ccccc2oc1=O` (stereo unspecified), the outcome in test [1], in [2], in test [3], in test [4], in [19] and in [5] was inactive. In addition, the outcome in test [6], in test [7], in [9], in [10], in test [11] and in test [12] was inactive. Besides, the outcome in test [13] is “inactive”; in [15], “inactive”; in [16], “inactive”; in test [17], “inactive”; in test [18], “inactive”; with CD40, CD40 (gene 958) it was “inactive”.

What is called AC50 is the concentration at which the activity in the assay is half-maximal.
